# GRP78 ERSR act – inducers of ER stress response in human glioma cells | Potency, µM, for inactives: top-dose activation, usual class: activators | AID 602332 | 420,000 tested, 0.02% active | U87-MG GRP78 promoter luciferase reporter, 16 h; also: series mostly up to about 76 µM; % of control where 0% means no effect; nearly all actives have a fitted effect of over 35% in size
#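 Stably transfected U87-MG glioma cells carrying a GRP78-based luciferase sensor; 16 h compound incubation. Luminescence end-point read 10 min after Bright-Glo addition at room temperature.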
# 12-LOX inh – blocks human arachidonate 12S-lipoxygenase; purified 12hLO, xylenol orange hydroperoxide absorbance; Potency, µM (series often up to 108 µM), inactives show top-dose activity change, negative = inhibition, usual class: inhibitors; 580,000 tested, 1.1% active; AID 1671190; also: % is scaled to controls: 0 for no effect and ±100 for the full control effect
#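 Hydroperoxide product was detected by ferrous iron/xylenol orange as the 573 to 405 nm absorbance ratio. Arachidonic acid at 40 uM (final) was turned over for 30 min at room temperature by 150 nM human 12hLO, pH 7.0 Hepes buffer, after 15 min compound preincubation.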
# GLP-1R inv ag – acts as inverse agonist at human GLP-1 receptor; P43220; HEK293 GLP-1R CRE-luciferase, luminescence, 24 h; GLP-1R form is constitutively active; Potency, µM (series often up to 38.3 µM), without a hit: at the top dose activity change, negative = inhibition, usual class: inhibitors; 410,000 tested, 1.6% active; also: % is scaled to controls: 0 for no effect and ±100 for the full control effect; nearly all actives have a fitted effect of over 55% in size
#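 qHTS in 1536-well format: reporter HEK293 cells expressing constitutive GLP-1R activity in DMEM + 10% Nu serum, 24 hr with compounds at 37 deg C, luminescence read after 12 min with detection reagent.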
# GLS inhibitor – blocks human kidney-isoform glutaminase activity; O94925; GLS enzymatic activity, qHTS titration; Potency, µM (series often up to 45.5 µM), for inactives: top-dose activity change, negative = inhibition, usual class: inhibitors; 410,000 tested, 0.21% active; AID 624170; also: % is scaled to controls: 0 for no effect and ±100 for the full control effect
# Target sequence (O94925 whole entry, looked up, canonical isoform): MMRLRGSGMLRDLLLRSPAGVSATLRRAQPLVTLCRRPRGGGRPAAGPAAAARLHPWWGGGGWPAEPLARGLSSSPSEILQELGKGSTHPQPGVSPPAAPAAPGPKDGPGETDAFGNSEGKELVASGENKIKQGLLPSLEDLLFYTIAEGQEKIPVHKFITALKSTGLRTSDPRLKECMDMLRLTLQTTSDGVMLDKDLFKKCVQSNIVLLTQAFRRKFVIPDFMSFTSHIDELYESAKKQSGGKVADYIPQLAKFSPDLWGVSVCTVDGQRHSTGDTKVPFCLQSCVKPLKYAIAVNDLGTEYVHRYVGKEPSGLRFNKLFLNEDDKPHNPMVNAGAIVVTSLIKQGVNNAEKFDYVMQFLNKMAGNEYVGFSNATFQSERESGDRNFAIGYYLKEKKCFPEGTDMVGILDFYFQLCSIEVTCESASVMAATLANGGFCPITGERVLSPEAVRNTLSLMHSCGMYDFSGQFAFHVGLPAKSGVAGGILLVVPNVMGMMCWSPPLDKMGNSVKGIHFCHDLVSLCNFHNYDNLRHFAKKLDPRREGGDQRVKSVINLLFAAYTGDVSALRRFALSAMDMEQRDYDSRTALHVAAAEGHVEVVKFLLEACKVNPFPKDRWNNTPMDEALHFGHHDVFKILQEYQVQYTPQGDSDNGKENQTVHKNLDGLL
#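 Compounds were pin-transferred onto hKGA, after which L-glutamine (1 mM solution) and a detection mix of glutamate oxidase, HRP and Amplex Red were added. Initial and 30 min RT fluorescence reads were collected.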
# GLP-1R agonist – agonists of human GLP-1 receptor. P43220. HEK293 GLP-1R CRE-luciferase, luminescence, 4-6 h; cells express a hypersensitive GLP-1R form. Potency, µM (doses to about 45.6 µM), for inactives: at the highest dose activation, actives largely listed as activators. 380,000 tested, 0.007% active. AID 624172; also: % of control where 0% means no effect
# PTHR1 agonist – activates the human parathyroid hormone receptor PTHR1; Q03431; HEK293 GP2 PTHR1 cells, GloSensor cAMP luminescence, 1 h; Potency, µM (top dose mostly 115 µM), for the others: at the top dose activation, actives largely listed as activators; 410,000 tested, 0.075% active; AID 743266; also: nearly all actives have a fitted effect of over 55% in size
#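 HEK-293-derived GP2 cells expressing PTHR1 and a GloSensor cAMP reporter, 3,000/well, plated overnight, given luciferin plus IBMX (each 0.5 mM as added) for 1 h at 37 °C, then compound for 1 h at 37 °C. Luminescence was read after 15 min at room temperature.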
# * marks the source's active call; other numbers are inactive results; i = inactive; ? = inconclusive; . = no result given; [ ] = remark or other dose. Only some compounds are listed: those with a hit (about 2.3% of all), similar ones and a draw of the others. Calls follow the shape of the dose curve; as a rule, active = well fitted curve in the direction sought with a large enough effect; inconclusive = small, poorly fitted or top-dose-only effect, or another doubt; inactive = no such curve, though single readings can be large; an effect the other way counts as inactive or inconclusive. Potency is read from the fitted curve at half-maximal effect.
SMILES,GRP78 ERSR act,12-LOX inh,GLP-1R inv ag,GLS inhibitor,GLP-1R agonist,PTHR1 agonist
Cc1ccc(N2C(=O)NC(=O)/C(=C/C=C/c3ccco3)C2=O)cc1,-12.1%,?,?,24.3%,-26.6%,-16.6%
CC1=CC(=C2C(=O)NC(=O)NC2=O)C=C(C(F)(F)F)N1C(C)C,-3.6%,-5.3%,38.8%,18.5%,7.3%,28.2µM*
COC(=O)c1ccc(NC(=O)COC(=O)c2cn(C)c3ccccc23)cc1,.,-16.9%,.,.,.,.
c1ccc(CN2CCC3(CC(c4cccnc4)=NO3)C2)nc1 (centres undefined),.,-13.4%[6.33 µM],.,.,.,.
O=[S+]1([O-])NCC2(CCN(Cc3ccoc3)C2)Oc2ncccc21 (centres undefined),.,-0.1%[6.33 µM],.,.,.,.
COc1ccc(C(=O)C23CN4CN(CN(C4)C2)C3)cc1,-1.9%,-7.1%,-15.6%[7.66 µM],1.7%,-0.3%,i
C[N+](C)(C)CC1CCCCC1=O (centres undefined),.,12.6µM*,.,.,.,.
COc1ccc(C(=O)C(C)(C)NO)cc1,-5.3%,5.01µM*,5.3%,24.2%,18.0%,i
CCOC(=O)c1c(C)n(COCCO)c2ccc(O)cc12,-2.6%,0.5%,3.2%,40.0%,24.5%,20.9%
CC[C@]1(O)CC(O[C@@H]2CC(N(C)C)C(O)C(C)O2)c2c(cc3c(c2O)C(=O)c2c(O)cccc2C3=O)C1C(=O)OC (some centres undefined),-5.2%,.,.,.,.,.
CCCCN(Cc1ccccc1)C1CCN(CCc2ccccc2)CC1,-6.6%,?,10µM*,-21.7%,0.9%,i
COc1ccc([C@@H]2CN(c3nccc(C)n3)[C@@H]3C4CCN(CC4)[C@@H]32)cc1,.,48.2%,.,.,.,.
CC(C)c1ccc(N2C(=O)NC(=O)/C(=C/C=C/c3ccco3)C2=O)cc1,?,44.7µM*,0.6%,4.5%,2.2%,-42.4%
CCOC(=O)c1c(C)n(Cc2ccccc2)c2ccc(OC)cc12,.,12.4%,.,.,.,.
O=C1NC(=O)N(Cc2ccc(F)cc2)C(=O)/C1=C\C=C\c1ccco1,-14.4%,?,?,0.0%,6.8%,-40.6%
CCOC(=O)C1=C(CN2CCN(c3ccc(C)cc3C)CC2)NC(=O)NC1c1ccc(OC)cc1 (centres undefined),-1.3%,44.7µM*,?,6.0%,.,-85.9%
CN1[C@@H]2CC[C@H]1CC(OC1c3ccccc3CCc3ccccc31)C2 (some centres undefined),-2.7%,-10.7%,2µM*,-9.8%,-1.4%,-26.5%
CC(C)c1ccc(Oc2cccc3c2S(=O)(=O)N(C2CCCC2)CC(COCc2ccccc2)O3)cc1 (centres undefined),-5.6%,-54.3%,5.62µM*,-3.9%,6.3%,-46.1%
CCN(CC)C(=O)c1ccc2c(c1)C1C=CCC1C(C(=O)O)N2 (centres undefined),-2.8%,?,-12.3%,7.08µM*,-1.7%,-52.3%
O=c1[nH]c(=S)n(Cc2ccc(F)cc2)c(O)c1/C=N/N1CCCCCC1,0.2%,35.5µM*,22.6%,21.0%,0.1%,-32.4%
O=C(Cc1cccs1)N1Cc2ccccc2-n2nncc2C1,-0.4%,39.8µM*,-10.6%,2.8%,0.0%,-53.9%
CCOC(=O)C1=CC(=C2C(=O)N(CC)C(=S)N(CC)C2=O)c2ccccc2O1,-0.8%,17.8µM*,?,-5.5%,7.2%,i
COCc1nnc2n1CCC(NC(=O)c1nn(C)c3ccccc13)CC2 (centres undefined),.,45.4%,.,.,.,.
O=C1NC(=S)NC(=O)C1c1ccccc1,-4.1%,31.6µM*,5.0%,?,5.4%,i
O=C(O)c1ccccc1-c1ccc(C=C2C(=O)N(c3ccccc3)C(=S)N(c3ccccc3)C2=O)o1,-7.8%,31.6µM*,?,8.91µM*,-9.1%,-22.7%
